Values joined by “and” are separate entries in the source; they are usually repeats but may differ in a detail not shown here. Identical values can stand only once. Results filed as inconclusive are left out. Where a call stands in place of a potency, no number is given. More than one record can exist for a structure, and the calls need not agree. Active and inactive are the calls of the source. Unless noted, calls follow the shape of the dose curve; as a rule, active = well fitted curve in the direction sought with a large enough effect in the repeat runs; inconclusive = weak or mixed curves; inactive = no such curve, though single readings can be large; an effect the other way counts as inactive or inconclusive.
What was measured:
[1] = qHTS assay to identify aromatase inhibitors - cell viability counter screen (AID 743084);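 also: cells stimulated with testosterone during compound exposure; nearly all actives have a fitted effect of over 55% in size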; also: potency is read from the fitted curve at half-maximal effect
[2] = qHTS assay to identify small molecule that activate the aryl hydrocarbon receptor (AhR) signaling pathway - cell viability counter screen (AID 743086); also: nearly all actives have a fitted effect of over 45% in size; also: potency is read from the fitted curve at half-maximal effect
Procedure, shortened: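 Cytotoxicity counter screen: CellTiter-Fluor signal (30 min, 37 C) in 4000 HepG2 cells/well carrying the DRE-luciferase reporter, following 24 h compound exposure at 37 C.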

[3] = target: Peroxisome proliferator-activated receptor gamma (Homo sapiens) (UniProt P37231); assay: qHTS assay to identify small molecule agonists of the peroxisome proliferator-activated receptor gamma (PPARg) signaling pathway (AID 743094; active = well fitted activation curve with a large enough effect in the signal ratio in the repeat runs, not every such curve was filed as active; the % refers to the signal ratio; also: potency is read from the fitted curve at half-maximal effect)
Chain of Peroxisome proliferator-activated receptor gamma (Homo sapiens) (P37231 whole entry, looked up): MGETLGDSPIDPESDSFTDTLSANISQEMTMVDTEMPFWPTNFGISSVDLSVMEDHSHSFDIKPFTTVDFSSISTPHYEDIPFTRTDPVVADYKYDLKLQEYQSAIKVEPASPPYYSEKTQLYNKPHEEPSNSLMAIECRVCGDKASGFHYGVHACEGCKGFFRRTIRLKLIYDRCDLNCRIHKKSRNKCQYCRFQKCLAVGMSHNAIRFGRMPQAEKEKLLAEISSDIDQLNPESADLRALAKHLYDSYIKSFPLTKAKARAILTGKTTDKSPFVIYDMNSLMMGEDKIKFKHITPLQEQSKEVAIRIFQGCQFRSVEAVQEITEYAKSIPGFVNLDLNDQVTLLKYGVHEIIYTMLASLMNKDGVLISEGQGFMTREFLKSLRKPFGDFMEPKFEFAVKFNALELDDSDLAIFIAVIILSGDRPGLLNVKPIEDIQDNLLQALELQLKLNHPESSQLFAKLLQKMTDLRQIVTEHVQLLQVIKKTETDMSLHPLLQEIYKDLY
Procedure, shortened: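 Compounds dissolved in DMSO were added to PPARg UAS-bla HEK293H cells for 17 h at 37C, and reporter expression was quantified by fluorescence intensity after 1 h with LiveBLAzer B/G FRET substrate.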

[4] = target: Peroxisome proliferator-activated receptor gamma (Homo sapiens) (UniProt P37231); assay: qHTS assay to identify small molecule antagonists of the peroxisome proliferator-activated receptor gamma (PPARg) signaling pathway (AID 743191; calls by dose curve; also: nearly all actives have a fitted effect of over 30% in size; also: potency is read from the fitted curve at half-maximal effect)
Procedure, shortened: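 Beta-lactamase reporter under UAS control in HEK293H PPARg-bla cells; compound treatment 17 h at 37C. Read-out: fluorescence intensity after 1 h room-temperature incubation with LiveBLAzer B/G FRET substrate.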

[5] = qHTS assay for small molecule agonists of the antioxidant response element (ARE) signaling pathway - cell viability counter screen (AID 743203; calls by dose curve; also: nearly all actives have a fitted effect of over 55% in size; also: potency is read from the fitted curve at half-maximal effect)
Procedure, shortened: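 Following 16 hrs of compound treatment at 37C, HepG2 cells with an ARE-controlled beta-lactamase gene were lysed with CellTiter-Glo. Luminescence was read after 30 min at room temperature.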

[6] = qHTS assay for small molecule activators of the heat shock response signaling pathway - cell viability counter screen (AID 743209); also: nearly all actives have a fitted effect of over 50% in size; also: potency is read from the fitted curve at half-maximal effect
Procedure, shortened: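 Readout: CellTiter-Glo luminescence, 30 min at room temperature. System: HSE-bla HeLa cells, 1500/well, plated overnight. Treatment: compounds in DMSO, 5 h at 37 C.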

[7] = target: Peroxisome proliferator-activated receptor delta (Homo sapiens) (UniProt Q03181); assay: qHTS assay to identify small molecule agonists of the peroxisome proliferator-activated receptor delta (PPARd) signaling pathway (AID 743212; calls by dose curve; also: potency is read from the fitted curve at half-maximal effect)
Chain of Peroxisome proliferator-activated receptor delta (Homo sapiens) (Q03181 whole entry, looked up): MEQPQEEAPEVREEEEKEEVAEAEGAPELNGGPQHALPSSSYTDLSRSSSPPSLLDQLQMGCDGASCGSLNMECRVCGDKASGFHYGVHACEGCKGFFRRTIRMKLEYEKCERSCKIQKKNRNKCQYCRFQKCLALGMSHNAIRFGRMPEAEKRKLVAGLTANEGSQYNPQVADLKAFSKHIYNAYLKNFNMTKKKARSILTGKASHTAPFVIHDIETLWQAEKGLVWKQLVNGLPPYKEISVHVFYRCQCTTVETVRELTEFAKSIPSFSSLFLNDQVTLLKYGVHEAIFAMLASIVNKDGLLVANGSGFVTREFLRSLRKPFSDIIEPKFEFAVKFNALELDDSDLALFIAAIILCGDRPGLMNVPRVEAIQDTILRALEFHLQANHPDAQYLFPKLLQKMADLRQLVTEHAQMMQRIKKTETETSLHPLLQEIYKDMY
Procedure, shortened: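 HEK293H PPARd-bla cells; 5 h preincubation 37 C/5% CO2; compound (DMSO) 37 C; LiveBLAzer B/G FRET substrate 2 h RT; fluorescence intensity.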

[8] = target: Peroxisome proliferator-activated receptor delta (Homo sapiens) (UniProt Q03181); assay: qHTS assay to identify small molecule antagonists of the peroxisome proliferator-activated receptor delta (PPARd) signaling pathway (AID 743215; active = well fitted inhibition curve with a large enough effect in the signal ratio in the repeat runs, not every such curve was filed as active; the % refers to the signal ratio;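 also: cells stimulated with agonist L165041 at 300 nM final during compound exposure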; also: potency is read from the fitted curve at half-maximal effect)
Procedure, shortened: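 HEK293H UAS-bla, PPARd; agonist L165041 300 nM final with cpd in DMSO; 37 C 17 h; FRET substrate, RT 2 h; fluorescence intensity.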

[9] = target: Bile acid receptor (Homo sapiens) (UniProt Q96RI1); assay: qHTS assay to identify small molecule antagonists of the farnesoid-X-receptor (FXR) signaling pathway (AID 743217; active = well fitted inhibition curve with a large enough effect in the signal ratio in the repeat runs, not every such curve was filed as active; the % refers to the signal ratio; also: potency is read from the fitted curve at half-maximal effect)
Chain of Bile acid receptor (Homo sapiens) (Q96RI1 whole entry, looked up): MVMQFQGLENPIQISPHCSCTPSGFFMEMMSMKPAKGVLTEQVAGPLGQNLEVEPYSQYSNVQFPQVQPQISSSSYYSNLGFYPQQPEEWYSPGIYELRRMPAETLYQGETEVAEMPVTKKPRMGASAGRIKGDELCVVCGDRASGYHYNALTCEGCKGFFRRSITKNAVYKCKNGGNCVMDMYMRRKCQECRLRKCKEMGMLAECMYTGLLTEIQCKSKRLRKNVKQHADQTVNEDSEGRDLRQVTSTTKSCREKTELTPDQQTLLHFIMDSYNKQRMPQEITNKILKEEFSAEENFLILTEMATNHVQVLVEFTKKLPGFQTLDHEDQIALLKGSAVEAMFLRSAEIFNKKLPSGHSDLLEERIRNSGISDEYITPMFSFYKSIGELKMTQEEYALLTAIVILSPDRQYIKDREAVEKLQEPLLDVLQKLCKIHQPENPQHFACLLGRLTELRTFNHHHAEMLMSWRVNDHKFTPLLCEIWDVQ
Procedure, shortened: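 GeneBLAzer FXR-UAS-bla HEK 293T, CDCA-stimulated (50 uM final). Compound treatment 16 h, 37 °C. Detection: beta-lactamase cleavage of B/G FRET substrate, fluorescence.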

[10] = target: Bile acid receptor (Homo sapiens) (UniProt Q96RI1); assay: qHTS assay to identify small molecule agonists of the farnesoid-X-receptor (FXR) signaling pathway (AID 743220; active = well fitted activation curve with a large enough effect in the signal ratio in the repeat runs, not every such curve was filed as active; the % refers to the signal ratio)
Procedure, shortened: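 Beta-lactamase reporter under UAS control in GeneBLAzer FXR HEK 293T cells (5000/well) measured with LiveBLAzer FRET substrate after 2 h at room temperature. Compound exposure lasted 16 h at 37C.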

[11] = qHTS assay to identify small molecule antagonists of the farnesoid-X-receptor (FXR) signaling pathway - cell viability counter screen (AID 743221; active = well fitted cell-killing curve with a large enough effect in the repeat runs, not every such curve was filed as active; also: nearly all actives have a fitted effect of over 50% in size; also: potency is read from the fitted curve at half-maximal effect)
Procedure, shortened: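 After a 5 h settling period, FXR-bla HEK 293T cells receive compound and chenodeoxycholic acid (50 uM final) and incubate 16 h at 37 C; CellTiter-Glo luminescence, read after 30 min at room temperature, reports cell viability.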

[12] = target: Aryl hydrocarbon receptor (Homo sapiens) (UniProt P35869); assay: qHTS assay to identify small molecule that activate the aryl hydrocarbon receptor (AhR) signaling pathway (AID 743085); also: nearly all actives have a fitted effect of over 15% in size; also: potency is read from the fitted curve at half-maximal effect;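 as to activation: HG2L7.5c1 human HepG2 liver cells with stably integrated DRE-driven firefly reporter; series mostly up to about 70 µM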
Chain of Aryl hydrocarbon receptor (Homo sapiens) (P35869 whole entry, looked up): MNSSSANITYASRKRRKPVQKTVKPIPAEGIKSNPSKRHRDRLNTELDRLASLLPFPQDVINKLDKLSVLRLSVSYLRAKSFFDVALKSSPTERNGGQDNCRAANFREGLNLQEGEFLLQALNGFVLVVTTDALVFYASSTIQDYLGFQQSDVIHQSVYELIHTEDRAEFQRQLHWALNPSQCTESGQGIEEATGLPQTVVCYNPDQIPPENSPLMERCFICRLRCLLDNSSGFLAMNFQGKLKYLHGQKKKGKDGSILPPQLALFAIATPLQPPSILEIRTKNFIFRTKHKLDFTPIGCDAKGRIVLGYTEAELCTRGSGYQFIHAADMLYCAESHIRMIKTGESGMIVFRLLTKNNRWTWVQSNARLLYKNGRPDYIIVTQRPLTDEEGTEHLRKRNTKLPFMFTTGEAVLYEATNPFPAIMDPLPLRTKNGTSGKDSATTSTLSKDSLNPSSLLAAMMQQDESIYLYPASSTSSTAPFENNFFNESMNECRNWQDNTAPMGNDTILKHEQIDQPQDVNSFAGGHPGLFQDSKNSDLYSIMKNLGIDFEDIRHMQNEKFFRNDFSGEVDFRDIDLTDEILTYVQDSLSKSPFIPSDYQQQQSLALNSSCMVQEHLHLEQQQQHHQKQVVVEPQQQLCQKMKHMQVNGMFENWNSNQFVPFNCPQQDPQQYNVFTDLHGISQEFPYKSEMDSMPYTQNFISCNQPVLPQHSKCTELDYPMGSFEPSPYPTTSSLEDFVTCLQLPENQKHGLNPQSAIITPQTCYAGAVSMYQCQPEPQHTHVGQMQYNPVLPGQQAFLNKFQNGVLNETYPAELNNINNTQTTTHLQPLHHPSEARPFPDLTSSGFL
Procedure, shortened: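 AhR agonist activity is inferred from enhanced light output of a DRE-controlled firefly luciferase reporter in HepG2 cells, measured with ONE-Glo following 24 h treatment at 37C.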

[13] = qHTS assay to identify small molecule agonists of the peroxisome proliferator-activated receptor delta (PPARd) signaling pathway - cell viability counter screen (AID 743211); also: nearly all actives have a fitted effect of over 55% in size; also: potency is read from the fitted curve at half-maximal effect
Procedure, shortened: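 qHTS cell viability: PPARd-bla HEK293H; 17 h cpd, 37C; CellTiter-Glo, luminescence at 30 min RT.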

[14] = qHTS assay to identify small molecule antagonists of the peroxisome proliferator-activated receptor delta (PPARd) signaling pathway - cell viability counter screen (AID 743213); also: nearly all actives have a fitted effect of over 50% in size; also: potency is read from the fitted curve at half-maximal effect
Procedure, shortened: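 Cytotoxicity counter screen: CellTiter-Glo luminescence read 30 min after addition, in the same wells as the reporter assay. There, PPARd UAS-bla HEK293H cells (3000/well) were treated 17 h at 37 C with compound and 300 nM L165041.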

[15] = qHTS assay to identify small molecule agonists of the farnesoid-X-receptor (FXR) signaling pathway - cell viability counter screen (AID 743218); also: nearly all actives have a fitted effect of over 45% in size; also: potency is read from the fitted curve at half-maximal effect
Procedure, shortened: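 Parallel cytotoxicity test: compound-treated (16 h, 37 C) HEK 293T FXR-bla reporter cells were lysed with CellTiter-Glo and luminescence recorded.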

[16] = qHTS assay to identify small molecule antagonists of the peroxisome proliferator-activated receptor gamma (PPARg) signaling pathway - cell viability counter screen (AID 743194); also: nearly all actives have a fitted effect of over 55% in size; also: potency is read from the fitted curve at half-maximal effect
Procedure, shortened: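 Viability was measured as CellTiter-Glo luminescence in GeneBLAzer PPARg UAS-bla HEK293H cells. These cells had been exposed 17 h at 37 C to compounds together with rosiglitazone at 50 nM final, with the beta-lactamase readout taken in the same wells.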

[17] = qHTS assay for small molecule agonists of the antioxidant response element (ARE) signaling pathway (AID 743202; active = well fitted activation curve with a large enough effect in the signal ratio in the repeat runs, not every such curve was filed as active; the % refers to the signal ratio; also: potency is read from the fitted curve at half-maximal effect)
Procedure, shortened: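 Quantitative high-throughput format in HepG2 cells bearing an integrated ARE-beta-lactamase reporter. Compound exposure lasted 16 h at 37 C, and fluorescence was read 2 h after adding LiveBLAzer B/G substrate at room temperature.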

[18] = qHTS assay for small molecule activators of the heat shock response signaling pathway (AID 743210; active = well fitted activation curve with a large enough effect in the signal ratio in the repeat runs, with a control signal flat, not every such curve was filed as active; the % refers to the signal ratio;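 also: HeLa cells with beta-lactamase reporter driven by heat shock elements; series mostly up to about 63 µM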)
Procedure, shortened: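 HeLa HSE-bla cells, overnight plating; cpd in DMSO 5 h, 37 C; LiveBLAzer B/G FRET substrate 2.5 h RT; fluorescence intensity read.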

[19] = target: Vitamin D3 receptor (Homo sapiens) (UniProt P11473); assay: qHTS assay to identify small molecule agonists of the vitamin D receptor (VDR) signaling pathway (AID 743222; calls by dose curve)
Chain of Vitamin D3 receptor (Homo sapiens) (P11473 whole entry, looked up): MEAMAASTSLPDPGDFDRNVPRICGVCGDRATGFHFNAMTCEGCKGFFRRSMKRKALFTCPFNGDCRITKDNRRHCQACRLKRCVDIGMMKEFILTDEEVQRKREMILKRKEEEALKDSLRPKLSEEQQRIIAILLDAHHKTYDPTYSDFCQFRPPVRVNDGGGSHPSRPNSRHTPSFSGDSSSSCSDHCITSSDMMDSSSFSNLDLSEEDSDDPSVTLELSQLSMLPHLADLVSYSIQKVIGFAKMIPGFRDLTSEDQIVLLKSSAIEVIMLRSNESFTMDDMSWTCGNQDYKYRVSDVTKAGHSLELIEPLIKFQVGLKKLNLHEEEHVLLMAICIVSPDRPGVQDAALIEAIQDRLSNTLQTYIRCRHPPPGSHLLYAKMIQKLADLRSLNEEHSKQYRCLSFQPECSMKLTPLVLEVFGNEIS
Procedure, shortened: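 In VDR-bla cells, compound-induced beta-lactamase expression is quantified by FRET substrate fluorescence. Treatment lasts 16 h at 37C; substrate develops 2 h at room temperature.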

[20] = target: Vitamin D3 receptor (Homo sapiens) (UniProt P11473); assay: qHTS assay to identify small molecule antagonists of the vitamin D receptor (VDR) signaling pathway (AID 743223; active = well fitted inhibition curve with a large enough effect in the signal ratio in the repeat runs, not every such curve was filed as active; the % refers to the signal ratio)
Procedure, shortened: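 Reporter line VDR-bla; stimulus 1alpha,25-(OH)2 vitamin D3, 3 nM final; compound co-addition, 16 h 37C/5% CO2; LiveBLAzer B/G substrate 2 h RT; fluorescence intensity.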

| Compound | Potency [1] | Potency [2] | Potency [3] | Potency [4] | Potency [5] | Potency [6] | Potency [7] | Potency [8] | Potency [9] | Potency [10] | Potency [11] | Potency [12] | Potency [13] | Potency [14] | Potency [15] | Potency [16] | Potency [17] | Potency [18] | Potency [19] | Potency [20] |
| --- | --- | --- | --- | --- | --- | --- | --- | --- | --- | --- | --- | --- | --- | --- | --- | --- | --- | --- | --- | --- |
| Oc1ccc2cc(SSc3ccc4cc(O)ccc4c3)ccc2c1 | 54.5 µM (active) | inactive | inactive | 13.8 µM (active) | inactive | inactive | inactive | 17.4 µM (active) | inactive | inactive | inactive | – | – | – | – | – | – | – | – | – |
| CC1=C(/C=C/C(C)=C/C=C/C(C)=C/C=O)C(C)(C)CCC1 | 30.5 µM (active) | – | – | – | 60.8 µM (active) | – | inactive | 48.7 µM (active) | 61.3 µM (active) | – | 48.7 µM (active) | inactive | 12.2 µM (active) | 43.4 µM (active) | 21.8 µM (active) | – | – | – | – | – |
| CCCC1O[C@@H]2C[C@H]3[C@@H]4CCC5=CC(=O)C=C[C@]5(C)[C@H]4[C@@H](O)C[C@]3(C)[C@]2(C(=O)CO)O1 (stereo not given in full) | inactive and 61.2 µM (active) | inactive | inactive | inactive | inactive | inactive | inactive | inactive | inactive | inactive | inactive | – | inactive | inactive | inactive | inactive | 30.7 µM (active) and 54.5 µM (active) | inactive | inactive | – |
| O=C1C=CC(=O)N1 | 9.95 µM (active) | – | – | – | 62.8 µM (active) | – | – | – | – | inactive | – | inactive | 40 µM (active) | 44.8 µM (active) | – | 25.2 µM (active) | – | – | inactive | – |
| Oc1ccc(N=Nc2ccccc2)cc1 | 31 µM (active) | – | – | – | inactive | – | inactive | inactive | – | – | inactive | 61.9 µM (active) | – | – | inactive | inactive | – | inactive | – | – |
| c1cc(C(c2ccc(OCC3CO3)cc2)c2ccc(OCC3CO3)cc2)ccc1OCC1CO1 (stereo not given) | 54.5 µM (active) | – | – | – | – | inactive | – | – | – | – | inactive | inactive | 54.9 µM (active) | inactive | – | 21.9 µM (active) | – | – | – | – |
| c1ccc(CSCc2ccccc2)cc1 | inactive | inactive | inactive | inactive | inactive | inactive | inactive | inactive | – | – | inactive | – | inactive | inactive | inactive | inactive | – | inactive | inactive | – |
| COCCCC/C(=N\OCCN)c1ccc(C(F)(F)F)cc1 | inactive | – | – | – | inactive | inactive | inactive | inactive | inactive | inactive | – | inactive | 23.7 µM (active) | inactive | – | inactive | – | inactive | inactive | – |
| O=C1c2c(O)ccc(Nc3ccc(CCO)cc3)c2C(=O)c2c([N+](=O)[O-])ccc(O)c21 | 54.5 µM (active) | – | – | 54.9 µM (active) | – | inactive | inactive | – | inactive | inactive | inactive | 6.86 µM (active) | inactive | inactive | inactive | inactive | – | inactive | – | – |
| Nc1ccc(N)c2ccccc12 | 3.85 µM (active) | 4.32 µM (active) | – | – | 0.611 µM (active) | 34.6 µM (active) | – | – | – | – | – | – | 15.5 µM (active) | – | 43.6 µM (active) | 1.23 µM (active) | – | – | – | – |
| Cc1nc(-c2ccc3c(c2)CCN(CCC2CCC(NC(=O)/C=C/c4ccc(F)cc4)CC2)CC3)no1 (stereo not given) | inactive | inactive | 24.6 µM (active) | – | inactive | inactive | 21.9 µM (active) | – | inactive | – | – | – | inactive | inactive | inactive | inactive | – | – | – | – |
| CCc1cc(Cc2cc(CC)cc(C(C)(C)C)c2O)c(O)c(C(C)(C)C)c1 | 61.1 µM (active) | inactive | – | – | 21.7 µM (active) | 5.49 µM (active) | – | – | – | – | 11 µM (active) | – | 7.76 µM (active) | 6.92 µM (active) | 11 µM (active) | 6.92 µM (active) | – | – | – | – |
| C[C@@H](NCCCc1cccc(C(F)(F)F)c1)c1cccc2ccccc12 | 21.1 µM (active) | 29.8 µM (active) | – | – | 29.8 µM (active) | – | – | 29.8 µM (active) | – | inactive | – | – | 11.9 µM (active) | 26.6 µM (active) | 29.8 µM (active) | 26.6 µM (active) | – | – | – | – |
| CCc1oc2ccccc2c1C(=O)c1cc(Br)c(O)c(Br)c1 | inactive | inactive | 3.01 µM (active) | – | 23.7 µM (active) | – | – | – | – | – | – | – | – | – | – | – | – | – | – | – |
| Cc1cc(C2CCCCC2)n(O)c(=O)c1 | 12.7 µM (active) | inactive | – | – | – | – | – | – | – | – | – | – | 5.31 µM (active) | 9.44 µM (active) | – | – | – | – | – | – |
| COc1cc(-c2ccc(N=C=O)c(OC)c2)ccc1N=C=O | inactive | inactive | inactive | – | inactive | – | inactive | – | inactive | inactive | inactive | – | inactive | inactive | – | inactive | – | inactive | inactive | inactive |
| COc1cccc2c1C(=O)c1c(O)c3c(c(O)c1C2=O)C[C@@](O)(C(=O)CO)C[C@@H]3O[C@H]1C[C@H](N)[C@H](O[C@@H]2CCCCO2)[C@H](C)O1 | 13.3 µM (active) | 6.68 µM (active) | – | – | – | – | inactive | – | – | – | inactive | – | inactive | inactive | inactive | – | – | inactive | – | – |

Reference: PubChem BioAssay (Tox21)
